Source: PubChem BioAssay AID1159580 (chemical genetic matrix, 2015)
Several values for one entry are separate records, joined by “and”; a condition that tells them apart may be missing. Equal values may be shown once. The campaign covered roughly 5,500 compounds. About 2,000 (36%) were called active. Not shown: some 18% with an inconclusive outcome. No stated cut-off is given here; in the data, active means normalized growth mostly below about 0.91 (no sharp cut-off); inconclusive means no clear call, values can overlap the other calls; inactive means mostly above about 0.92. Some of the results follow.

Test: chemical genetic growth profiling, strain panel (AID 1159580);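 further: tested at 20 µM; growth read once vehicle control cultures reached saturation at 30 °C; 1 = growth at the plate median or of vehicle wells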
Details: growth OD

Measured: normalized growth

CN/C(=C\[N+](=O)[O-])NCCSCc1ccc(CN(C)C)o1
inactive: S. cerevisiae deletion strains, locus YKL009W, strain mrt4, stronger effect = lower value 1.02 | S. cerevisiae deletion strains, locus YKL068W, stronger effect = lower value 0.999 | S. cerevisiae deletion strains, locus YKL085W, strain MDH1 (second series), stronger effect = lower value 1.01 | S. cerevisiae deletion strains, locus YKL085W, strain MDH1, stronger effect = lower value 1.01 | S. cerevisiae deletion strains, locus YKL160W, strain elf1, stronger effect = lower value 0.988 | S. cerevisiae deletion strains, locus YKL190W, strain CNB1, stronger effect = lower value 1.01 | S. cerevisiae deletion strains, locus YKR001C, strain vps1, stronger effect = lower value 0.993 | S. cerevisiae deletion strains, locus YKR026C, strain gcn3, stronger effect = lower value 1 | S. cerevisiae deletion strains, locus YKR091W, strain srl3, stronger effect = lower value 0.988 | S. cerevisiae deletion strains, locus YLL001W, strain dnm1, stronger effect = lower value 0.989 | S. cerevisiae deletion strains, locus YLL026W, stronger effect = lower value 0.992 | S. cerevisiae deletion strains, locus YLL041C, strain sdh2, stronger effect = lower value 0.979 | S. cerevisiae deletion strains, locus YLR027C, strain aat2, stronger effect = lower value 0.989 | S. cerevisiae deletion strains, locus YLR039C, strain RIC1, stronger effect = lower value 1.05 | S. cerevisiae deletion strains, locus YLR058C, strain SHM2, stronger effect = lower value 1.03 | S. cerevisiae deletion strains, locus YLR102C, strain apc9, stronger effect = lower value 0.977 | S. cerevisiae deletion strains, locus YLR113W, strain HOG1, stronger effect = lower value 0.996 | S. cerevisiae deletion strains, locus YLR221C, strain rsa3, stronger effect = lower value 0.993 | S. cerevisiae deletion strains, locus YLR258W, strain gsy2, stronger effect = lower value 0.99 | S. cerevisiae deletion strains, locus YLR262C, strain YPT6 (second series), stronger effect = lower value 0.972 | S. cerevisiae deletion strains, locus YLR262C, strain YPT6, stronger effect = lower value 1.11 | S. cerevisiae deletion strains, locus YLR268W, strain sec22, stronger effect = lower value 0.997 | S. cerevisiae deletion strains, locus YLR320W, strain mms22, stronger effect = lower value 0.99 | S. cerevisiae deletion strains, locus YLR330W, strain CHS5, stronger effect = lower value 1.01 | S. cerevisiae deletion strains, locus YLR342W, strain FKS1 (second series), stronger effect = lower value 1.01 | S. cerevisiae deletion strains, locus YLR342W, strain FKS1, stronger effect = lower value 0.969 | S. cerevisiae deletion strains, locus YLR357W, strain rsc2, stronger effect = lower value 0.908 | S. cerevisiae deletion strains, locus YLR370C, strain arc18, stronger effect = lower value 0.982 | S. cerevisiae deletion strains, locus YLR371W, strain rom2, stronger effect = lower value 0.983 | S. cerevisiae deletion strains, locus YLR384C, strain iki3, stronger effect = lower value 0.989 | S. cerevisiae deletion strains, locus YLR418C, strain cdc73, stronger effect = lower value 0.994 | S. cerevisiae deletion strains, locus YML016C, strain PPZ1, stronger effect = lower value 1.02 | S. cerevisiae deletion strains, locus YML032C, strain rad52, stronger effect = lower value 0.977 | S. cerevisiae deletion strains, locus YML120C, strain ndi1, stronger effect = lower value 0.981 | S. cerevisiae deletion strains, locus YML124C, strain tub3, stronger effect = lower value 0.991 | S. cerevisiae deletion strains, locus YMR058W, strain fet3, stronger effect = lower value 0.979 | S. cerevisiae deletion strains, locus YMR078C, strain ctf18, stronger effect = lower value 0.987 | S. cerevisiae deletion strains, locus YMR125W, strain sto1, stronger effect = lower value 0.982 | S. cerevisiae deletion strains, locus YMR129W, stronger effect = lower value 0.995 | S. cerevisiae deletion strains, locus YMR205C, strain PFK2, stronger effect = lower value 0.976 | S. cerevisiae deletion strains, locus YMR223W, strain ubp8, stronger effect = lower value 0.996 | S. cerevisiae deletion strains, locus YMR231W, strain pep5, stronger effect = lower value 0.997 | S. cerevisiae deletion strains, locus YMR263W, strain SAP30, stronger effect = lower value 1.04 and 1 | S. cerevisiae deletion strains, locus YMR307W, strain GAS1, stronger effect = lower value 1.07 and 1.03 | S. cerevisiae deletion strains, locus YNL067W, strain RPL9B, stronger effect = lower value 1.04 | S. cerevisiae deletion strains, locus YNL071W, strain lat1, stronger effect = lower value 0.987 | S. cerevisiae deletion strains, locus YNL128W, strain TEP1, stronger effect = lower value 1.02 | S. cerevisiae deletion strains, locus YNL153C, strain GIM3, stronger effect = lower value 1.01 | S. cerevisiae deletion strains, locus YNL175C, strain NOP13, stronger effect = lower value 0.997 | S. cerevisiae deletion strains, locus YNL183C, strain NPR1, stronger effect = lower value 0.944 | S. cerevisiae deletion strains, locus YNL197C, strain WHI3, stronger effect = lower value 1.01 | S. cerevisiae deletion strains, locus YNL209W, strain ssb2, stronger effect = lower value 0.994 | S. cerevisiae deletion strains, locus YNL224C, strain SQS1, stronger effect = lower value 0.998 | S. cerevisiae deletion strains, locus YNL233W, strain BNI4, stronger effect = lower value 1.03 | S. cerevisiae deletion strains, locus YNL248C, strain rpa49, stronger effect = lower value 0.98 | S. cerevisiae deletion strains, locus YNL250W, strain rad50, stronger effect = lower value 0.982 | S. cerevisiae deletion strains, locus YNL271C, strain bni1, stronger effect = lower value 0.974 | S. cerevisiae deletion strains, locus YNL298W, strain CLA4, stronger effect = lower value 1 | S. cerevisiae deletion strains, locus YNL307C, strain MCK1, stronger effect = lower value 0.986 | S. cerevisiae deletion strains, locus YNL322C, strain KRE1 (second series), stronger effect = lower value 0.96 | S. cerevisiae deletion strains, locus YNL322C, strain KRE1, stronger effect = lower value 1.01 | S. cerevisiae deletion strains, locus YNR049C, strain mso1, stronger effect = lower value 0.988 | S. cerevisiae deletion strains, locus YNR052C, strain pop2, stronger effect = lower value 0.984 | S. cerevisiae deletion strains, locus YOL006C, strain TOP1, stronger effect = lower value 1.13 | S. cerevisiae deletion strains, locus YOL012C, strain htz1 1.11 | S. cerevisiae deletion strains, locus YOL147C, strain pex11, stronger effect = lower value 0.99 | S. cerevisiae deletion strains, locus YOR001W, strain rrp6, stronger effect = lower value 0.982 | S. cerevisiae deletion strains, locus YOR061W, strain CKA2, stronger effect = lower value 1.02 | S. cerevisiae deletion strains, locus YOR069W, strain VPS5, stronger effect = lower value 1.02 | S. cerevisiae deletion strains, locus YOR070C, strain gyp1, stronger effect = lower value 0.989 | S. cerevisiae deletion strains, locus YOR080W, strain dia2, stronger effect = lower value 0.99 | S. cerevisiae deletion strains, locus YOR083W, strain WHI5 (second series), stronger effect = lower value 1.02 | S. cerevisiae deletion strains, locus YOR083W, strain WHI5, stronger effect = lower value 0.982 | S. cerevisiae deletion strains, locus YOR106W, strain vam3, stronger effect = lower value 0.999 | S. cerevisiae deletion strains, locus YOR136W, strain idh2, stronger effect = lower value 0.982 | S. cerevisiae deletion strains, locus YOR144C, strain elg1, stronger effect = lower value 0.992 | S. cerevisiae deletion strains, locus YOR184W, strain ser1, stronger effect = lower value 0.994 | S. cerevisiae deletion strains, locus YOR231W, strain MKK1, stronger effect = lower value 0.99 | S. cerevisiae deletion strains, locus YOR265W, strain rbl2, stronger effect = lower value 0.974 | S. cerevisiae deletion strains, locus YOR270C, strain vph1, stronger effect = lower value 1 | S. cerevisiae deletion strains, locus YOR290C, strain snf2, stronger effect = lower value 0.996 | S. cerevisiae deletion strains, locus YOR316C, strain cot1, stronger effect = lower value 0.985 | S. cerevisiae deletion strains, locus YPL051W, strain arl3, stronger effect = lower value 1 | S. cerevisiae deletion strains, locus YPL055C, strain LGE1, stronger effect = lower value 0.991 | S. cerevisiae deletion strains, locus YPL078C, strain atp4, stronger effect = lower value 0.982 | S. cerevisiae deletion strains, locus YPL106C, strain sse1, stronger effect = lower value 0.956 | S. cerevisiae deletion strains, locus YPL240C, strain hsp82, stronger effect = lower value 0.99 | S. cerevisiae deletion strains, locus YPL241C, strain CIN2, stronger effect = lower value 1 | S. cerevisiae deletion strains, locus YPL256C, strain CLN2, stronger effect = lower value 0.968 | S. cerevisiae deletion strains, locus YPR119W, strain clb2, stronger effect = lower value 0.988 | S. cerevisiae deletion strains, locus YPR141C, strain kar3, stronger effect = lower value 0.995 | S. cerevisiae deletion strains, locus YPR163C, strain tif3, stronger effect = lower value 0.993 | S. cerevisiae deletion strains, locus YPR167C, strain met16, stronger effect = lower value 0.98 | S. cerevisiae deletion strains, strain wtn01, stronger effect = lower value 0.987 | S. cerevisiae strains, strain wild type, stronger effect = lower value 1.02
